Test results as given in PubChem BioAssay.

target: Dihydroorotate dehydrogenase (quinone), mitochondrial (Plasmodium falciparum (isolate 3D7)) (UniProt Q08210); assay: PfDHODH enzyme inhibitors, primary screen, biochemical, C-terminal His tag, absorbance 600 nm (AID 1175); conditions: DCIP absorbance 600 nm, higher = more signal, called active from +8 up or from −8 down;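 further: recombinant parasite enzyme with a five histidine tag at its C terminus; test concentration not given here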
Sequence (Q08210 whole entry, looked up): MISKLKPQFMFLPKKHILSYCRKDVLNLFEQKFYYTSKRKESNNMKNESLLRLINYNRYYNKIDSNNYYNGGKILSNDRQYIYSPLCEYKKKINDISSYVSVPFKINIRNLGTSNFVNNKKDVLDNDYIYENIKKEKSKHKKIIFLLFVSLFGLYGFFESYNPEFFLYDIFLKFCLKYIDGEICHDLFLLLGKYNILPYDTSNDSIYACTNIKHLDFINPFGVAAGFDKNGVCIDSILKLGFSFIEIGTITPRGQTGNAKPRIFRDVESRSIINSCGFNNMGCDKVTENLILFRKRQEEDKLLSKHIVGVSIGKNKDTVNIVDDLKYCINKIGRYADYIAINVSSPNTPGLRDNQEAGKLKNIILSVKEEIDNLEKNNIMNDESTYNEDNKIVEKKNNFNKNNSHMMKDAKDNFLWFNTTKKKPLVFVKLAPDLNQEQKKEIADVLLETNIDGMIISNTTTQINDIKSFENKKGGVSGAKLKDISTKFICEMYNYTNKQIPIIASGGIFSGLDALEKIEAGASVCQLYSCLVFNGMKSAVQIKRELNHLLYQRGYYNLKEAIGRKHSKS

Composite z-score, inactive:
COCCOC(=O)N1C(=O)[C@@]2(c3cc(C#CCCO)ccc31)[C@H](C(=O)N1CCN(c3ncccn3)CC1)[C@H]1C(=O)O[C@H](c3ccccc3)[C@H](c3ccccc3)N1[C@@H]2c1ccc(OCCO)cc1 -0.486
CC[C@@H](O[Si](C#C[Si](C(C)C)(C(C)C)C(C)C)(C(C)C)C(C)C)c1cn(Cc2cccc(Cl)c2)nn1 0.625
COCCOC(=O)N1C(=O)[C@@]2(c3cc(C#CCC(C(=O)OC)C(=O)OC)ccc31)[C@H](c1ccc(O)cc1)N1[C@H](c3ccccc3)[C@H](c3ccccc3)OC(=O)[C@H]1[C@@H]2C(=O)N1CCc2cc(OC)c(OC)cc2C1 -0.118
Cc1ccc(S[C@]2(C(=O)NCCN3CCOCC3)CC(=O)N(C(C)C)[C@@H]2c2ccc(CO)cc2I)cc1 -2.11
CC(C)c1ccc(NN2C(C(O)c3ccccc3)C=CC3C(=O)N(c4ccccc4)C(=O)C32)cc1 (stereo not drawn) 1.25
CC(C)C(=C=CC[C@H](O)c1cccc(OCCO)c1)C[C@H](O)c1ccccn1 -0.332
COCCOC(=O)N1C(=O)[C@@]2(c3cc(C#CCNC(N)=O)ccc31)[C@H](c1ccc(O)cc1)N1[C@H](c3ccccc3)[C@H](c3ccccc3)OC(=O)[C@H]1[C@@H]2C(=O)N1CCc2cc(OC)c(OC)cc2C1 1.38
[N-]=[N+]=NCc1ccccc1[C@H]1OC(c2ccc(OCCCO)cc2)=N[C@@]1(Cc1ccccc1N=[N+]=[N-])C(=O)N1CCOCC1 1.03
